18 compounds from PubChem BioAssay (Tox21) can be followed below.

A short description of assay [1]: cAMP Responsive Elements (CRE) small molecule antagonists, cell-based qHTS assay: qHTS cell viability counter screen (AID 2060913). Further: nearly all actives have a fitted effect of over 40% in size. Put shortly: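 HEK293T CRE-bla, 2,000 cells/well, 18 h preincubation; cpd in DMSO + NKH477 0.25 uM final, 3 h 37 C/5% CO2; LiveBLAzer 2 h RT, then CellTiter-Glo 30 min RT, luminescence.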
(In general: In qHTS, concentration-response curves come from the screen itself.)

A short description of assay [2]: cAMP Responsive Elements (CRE) small molecule agonists, cell-based qHTS assay: qHTS cell viability counter screen (AID 2060914).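 Further: viability read after 3 h of compound exposure; nearly all actives have a fitted effect of over 50% in size.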 In outline:
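CRE-bla HEK 293T cells, plated 18 h at 37 °C, were exposed to compounds for 3 h at 37 °C/5% CO2. Viability was then measured in the same wells by CellTiter-Glo luminescence after 30 min at room temperature.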

Structures are written as SMILES. Results filed as inconclusive are left out. A call without a number means that no potency is given here. Active and inactive are the calls of the source. The call rests on the fitted dose curve; in most records, active means well fitted cell-killing curve with a large enough effect in the repeat runs; inconclusive means weak or mixed curves, or effect the other way; inactive means flat fitted curve, though single readings scatter.

Regarding `O=C(N/N=C/c1ccc([N+](=O)[O-])o1)c1cc([N+](=O)[O-])cc([N+](=O)[O-])c1O`, the Potency result in assay [1] and in assay [2] was “inactive” throughout.

Take `CCOc1cc(Oc2ccc(C(F)(F)F)cc2Cl)ccc1[N+](=O)[O-]`: the Potency result in assay [1] and in assay [2] was “inactive” each time.

Consider `CCCCN(N=O)C(=N)N[N+](=O)[O-]`, for which the Potency entry in assay [1] and in assay [2] was “inactive” each time.

Take `S=C(SSC(=S)N1CCCCC1)N1CCCCC1`: the Potency entry in assay [1] and in assay [2] was “inactive” throughout.

Take `COC(=O)c1c(C(F)F)nc(C(F)(F)F)c(C2=NCCS2)c1CC(C)C`: the Potency result in assay [1] and in assay [2] was “inactive” each time.

Consider `c1ccc2c(c1)Nc1ccccc1S2`, for which the Potency entry in assay [1] and in assay [2] was “inactive” throughout.

For the compound `O=C(CCl)c1ccccc1`, the Potency result in assay [1] and in assay [2] was “inactive” in each case.

Consider `CN(C)C(=O)Nc1cccc(OC(=O)NC(C)(C)C)c1`, for which the Potency result in assay [1] and in assay [2] was “inactive” each time.

For `O=C1NC(=O)C(=O)C(=O)N1`, the Potency result in assay [1] and in assay [2] was “inactive” each time.

As to `O=C(O)CC(O)(CC(=O)O)C(=O)O`, the Potency result in assay [1] and in assay [2] was “inactive” each time.

As to `CCOC1Oc2ccc(OS(C)(=O)=O)cc2C1(C)C` (stereo unspecified), the Potency entry in assay [1] and in assay [2] was “inactive” each time.

For `c1ccc(-c2cccc(-c3ccccc3)c2)cc1`, the Potency entry in assay [1] and in assay [2] was “inactive” each time.

Turning to `Clc1cc(Cl)c(Cl)c(Cl)c1`, the Potency result in assay [1] and in assay [2] was “inactive” throughout.

`CC[C@]1(O)CC[C@H]2[C@@H]3CCC4=CCCC[C@@H]4[C@H]3CC[C@@]21C`: the Potency result in assay [1] and in assay [2] was “inactive” each time.

On to `Cc1ncsc1CCCl`, for which the Potency result in assay [1] and in assay [2] was “inactive” throughout.

Turning to `O=C1CC[C@@]2(O)[C@H]3Cc4ccc(O)c5c4[C@@]2(CCN3CC2CC2)[C@H]1O5`, the Potency result in assay [1] and in assay [2] was “inactive” in each case.

With `CC1=C2[C@H]3OC(=O)[C@@H](C)[C@@H]3CC[C@@]2(C)C=CC1=O`, the Potency entry in assay [1] and in assay [2] was “inactive” throughout.

Consider `CC(Cl)(Cl)[N+](=O)[O-]`, for which the Potency entry in assay [1] and in assay [2] was “inactive” throughout.
